# Laboratory results: PubChem BioAssay (NCI)
# This is part of a sample that, as a whole, favours compounds with a hit. Of some 79,000 tested, about 15% had one in any assay. Values without a mark were called inactive. The source made the active and inactive calls. No stated cut-off is given here; in the data, active means growth inhibition above about 70%; inactive means the rest. Where a SMILES comes first, the peptide text is derived from it. [ ]: non-standard residue; d: D form. ξ: configuration not given here. ξD = NC(CC(=O)O)C(=O)O
# Test: NCI Yeast Anticancer Drug Screen. Data for the mlh1 rad18 strain (AID 175)
# Settings: S. cerevisiae mlh1 rad18 strain growth inhibition; at 5.0 µM (retest, dose inferred, filed as 0.5); hits give high values
# Method in brief: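 Steps: expose repair-defective yeast to compound; measure growth; express inhibition against vehicle-treated controls.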
row,SMILES,growth inhibition
1,COC(=O)c1nc(=S)[nH]c(C(=O)OC)c1C(=O)c1ccc(Cl)c(Cl)c1,11%
2,NC(=Nc1nc(-c2ccccn2)cc2ccccc12)c1ccccn1,61%
3,Cc1nc(Sc2nc3ccc([N+](=O)[O-])cc3s2)sc1C,-13%
4,NC(=S)Nc1ccc2c(c1)Cc1ccccc1-2,7%
5,CN(C)CCN(C)CC(C)(C)C(=O)/C=C/c1ccc(Cl)c(Cl)c1,8%
6,CCCCCCCCCCCCCCCc1ccc(C(=O)C[n+]2ccccc2)cc1,32%
7,O=C(CCl)N(c1ccccc1)c1ccccc1,2%
8,CCOC(=O)C1=C(C(=O)c2ccccc2)C(c2cccc([N+](=O)[O-])c2)C(C(=O)c2ccccc2)=C(C(=O)OCC)N1,-28%
9,CCN1CCCC(Nc2cc(C)nc(/N=C(/N)Nc3ccc(Cl)c(Cl)c3)n2)C1 (stereo not drawn),57%
10,CCc1cnc2ccccc2c1/C=C/c1ccc(N(C)C)cc1,-8%
11,O=[N+]([O-])c1ccc2c(c1)Cc1ccccc1-2,20%
12,Fc1ccc(NCCS)cc1,-31%
13,CCCCC(C=O)(C=C=C(C)C)CC (stereo not drawn),-32%
14,CN(C)c1ccc(/C=C/c2cc[n+](C)c(/C=C/c3ccc(N(C)C)cc3)c2)cc1,100% (active)
15,COc1cc([C@@H]2c3cc4c(cc3[C@H](OC3OC5COC(c6ccccc6)OC5C(O)C3O)[C@H]3COC(=O)[C@H]23)OCO4)cc(OC)c1OC (stereo partly drawn),-4%
16,OC(c1cc(-c2ccc(Cl)cc2)nc2c(Cl)cccc12)C1CCCCN1 (stereo not drawn),69%
17,CSc1nc(C)c(C(=O)CCN2CCN(c3ccccn3)CC2)s1,-3%
18,Cc1cc(C(=O)c2ccc(Cl)cc2)ccc1O,-1%
19,O=C(c1ccccc1)C(Br)C(Br)c1ccccc1 (stereo not drawn),43%
20,CCCCCCN(CCCCCC)CCCNc1nccc2ccccc12,10%

row,SMILES,growth inhibition
1,CCCCCCCCCCCC[S+](C)CC(=O)[O-] (stereo not drawn),10%
2,COC(=O)C(=[N+]=[N-])C(=O)c1ccc([N+](=O)[O-])o1,25%
3,Cc1c(O)ccc(SC#N)c1C,-1%
4,Oc1c(Cl)cc(Cl)cc1C(c1cc(Cl)cc(Cl)c1O)C(Cl)(Cl)Cl,0%
5,CCCCCCCCCCCCNCCCc1ccccc1,99% (active)
6,Nc1ccc(C(=O)/C=C/c2ccccc2)cc1,4%
7,NCC(=O)NC(CC(=O)O)C(=O)O (stereo not drawn) (H-Gly-[ξD]-OH),8%
8,CN(C)c1ccc(C(=C2C=CC(=[N+](C)C)C=C2)c2ccc(N(C)C)cc2)cc1,99% (active)
9,O=C1c2ccccc2Cc2cccc(Cl)c21,2%
10,O=C/C=C/c1ccc([N+](=O)[O-])cc1,72% (active)
11,O=C1c2ccccc2C(=O)c2c(O)c(Cl)cc(O)c21,6%
12,CN1CSC(=S)N(Cc2ccccc2)C1,-2%
13,CC(O)C(O)C(O)C(O)C(O)C(=O)NNc1ccccc1 (stereo not drawn),26%
14,Cn1c(COC(=O)NC2CCCCC2)c(COC(=O)NC2CCCCC2)c2ccc3cc(Cl)c(Cl)cc3c21,9%
15,NC(=S)N/N=C\c1nccc2c(N)cccc12,10%
16,Oc1cc(Cl)ccc1Cc1ccc(Cl)cc1O,96% (active)
17,CCCCCCCCCCCC(=O)OC(C)C(=O)NCCCC (stereo not drawn),-17%
18,CCC(=O)c1cc([N+](=O)[O-])c(Br)s1,99% (active)
19,OC(Cc1cc(CC(O)(C(F)(F)F)C(F)(F)F)nc(CC(O)(C(F)(F)F)C(F)(F)F)c1)(C(F)(F)F)C(F)(F)F,19%

# Same assay, conditions: S. cerevisiae mlh1 rad18 strain growth inhibition; at 50.0 µM (retest, dose inferred, filed as 5.0); hits give high values
row,SMILES,growth inhibition
1,COC(=O)c1nc(=S)[nH]c(C(=O)OC)c1C(=O)c1ccc(Cl)c(Cl)c1,99% (active)
2,NC(=Nc1nc(-c2ccccn2)cc2ccccc12)c1ccccn1,69%
3,Cc1nc(Sc2nc3ccc([N+](=O)[O-])cc3s2)sc1C,90% (active)
4,NC(=S)Nc1ccc2c(c1)Cc1ccccc1-2,38%
5,CN(C)CCN(C)CC(C)(C)C(=O)/C=C/c1ccc(Cl)c(Cl)c1,99% (active)
6,CCCCCCCCCCCCCCCc1ccc(C(=O)C[n+]2ccccc2)cc1,97% (active)
7,O=C(CCl)N(c1ccccc1)c1ccccc1,73% (active)
8,CCOC(=O)C1=C(C(=O)c2ccccc2)C(c2cccc([N+](=O)[O-])c2)C(C(=O)c2ccccc2)=C(C(=O)OCC)N1,42%
9,CCN1CCCC(Nc2cc(C)nc(/N=C(/N)Nc3ccc(Cl)c(Cl)c3)n2)C1 (stereo not drawn),97% (active)
10,CCc1cnc2ccccc2c1/C=C/c1ccc(N(C)C)cc1,94% (active)
11,O=[N+]([O-])c1ccc2c(c1)Cc1ccccc1-2,2%
12,Fc1ccc(NCCS)cc1,90% (active)
13,CCCCC(C=O)(C=C=C(C)C)CC (stereo not drawn),-4%
14,CN(C)c1ccc(/C=C/c2cc[n+](C)c(/C=C/c3ccc(N(C)C)cc3)c2)cc1,96% (active)
15,COc1cc([C@@H]2c3cc4c(cc3[C@H](OC3OC5COC(c6ccccc6)OC5C(O)C3O)[C@H]3COC(=O)[C@H]23)OCO4)cc(OC)c1OC (stereo partly drawn),91% (active)
16,OC(c1cc(-c2ccc(Cl)cc2)nc2c(Cl)cccc12)C1CCCCN1 (stereo not drawn),88% (active)
17,CSc1nc(C)c(C(=O)CCN2CCN(c3ccccn3)CC2)s1,99% (active)
18,Cc1cc(C(=O)c2ccc(Cl)cc2)ccc1O,-2%
19,O=C(c1ccccc1)C(Br)C(Br)c1ccccc1 (stereo not drawn),95% (active)
20,CCCCCCN(CCCCCC)CCCNc1nccc2ccccc12,64%

row,SMILES,growth inhibition
1,CCCCCCCCCCCC[S+](C)CC(=O)[O-] (stereo not drawn),41%
2,COC(=O)C(=[N+]=[N-])C(=O)c1ccc([N+](=O)[O-])o1,99% (active)
3,Cc1c(O)ccc(SC#N)c1C,87% (active)
4,Oc1c(Cl)cc(Cl)cc1C(c1cc(Cl)cc(Cl)c1O)C(Cl)(Cl)Cl,99% (active)
5,CCCCCCCCCCCCNCCCc1ccccc1,99% (active)
6,Nc1ccc(C(=O)/C=C/c2ccccc2)cc1,53%
7,NCC(=O)NC(CC(=O)O)C(=O)O (stereo not drawn) (H-Gly-[ξD]-OH),16%
8,CN(C)c1ccc(C(=C2C=CC(=[N+](C)C)C=C2)c2ccc(N(C)C)cc2)cc1,90% (active)
9,O=C1c2ccccc2Cc2cccc(Cl)c21,17%
10,O=C/C=C/c1ccc([N+](=O)[O-])cc1,99% (active)
11,O=C1c2ccccc2C(=O)c2c(O)c(Cl)cc(O)c21,57%
12,CN1CSC(=S)N(Cc2ccccc2)C1,89% (active)
13,CC(O)C(O)C(O)C(O)C(O)C(=O)NNc1ccccc1 (stereo not drawn),85% (active)
14,Cn1c(COC(=O)NC2CCCCC2)c(COC(=O)NC2CCCCC2)c2ccc3cc(Cl)c(Cl)cc3c21,11%
15,NC(=S)N/N=C\c1nccc2c(N)cccc12,85% (active)
16,Oc1cc(Cl)ccc1Cc1ccc(Cl)cc1O,96% (active)
17,CCCCCCCCCCCC(=O)OC(C)C(=O)NCCCC (stereo not drawn),32%
18,CCC(=O)c1cc([N+](=O)[O-])c(Br)s1,99% (active)
19,OC(Cc1cc(CC(O)(C(F)(F)F)C(F)(F)F)nc(CC(O)(C(F)(F)F)C(F)(F)F)c1)(C(F)(F)F)C(F)(F)F,99% (active)
